The text below walks through data of PubChem BioAssay (NCATS).

Records with an inconclusive call do not appear. Entries that show only a call come without a potency. Activity calls are given as the source filed them. The call rests on the fitted dose curve.
Potency means the concentration at half of the fitted maximal effect.

This experiment can be described thus: Cytotoxicity counterscreen for inhibitors of SARS-CoV-2 cell entry (AID 1645845). Further: nearly all actives have a fitted effect of over 50% in size. The conditions noted are these: cell viability (SARS-CoV-2 entry assay cells); series mostly up to 57.1 µM. A digest of the protocol: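 48 h compound treatment (after 1 h preincubation), HEK293-ACE2 cells, 37 C/5% CO2; ATP luminescence endpoint; normalized to cell wells and media blanks.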
(A counterscreen serves to expose hits that act by an unwanted route or on another target.)
Regarding `Cc1[nH]c(/C=C2\C(=O)Nc3ccccc32)c(C)c1CCC(=O)O`, the Potency result is “inactive”. As for `CCNC(=O)Nc1ccc(Oc2ncnc(N)c2/C=N/OC)cc1Cl`, the entry is “inactive”; as for `CCN1C(=O)CNc2ncc(-c3ccc(-c4ncn[nH]4)nc3C)nc21`, 22.4 µM (active).

Take `CN(C)C/C=C/C(=O)Nc1cc2c(Nc3ccc(F)c(Cl)c3)ncnc2cc1O[C@H]1CCOC1`: the Potency entry was “inactive”. To `Cn1cncc1C(N)(c1ccc(Cl)cc1)c1ccc2c(c1)c(-c1cccc(Cl)c1)cc(=O)n2C` (stereo not given) belongs 8.91 µM (active); to `Cc1cc(N2CCOCC2)ccc1Nc1nc(NC2CCCCC2)c2[nH]cnc2n1`, “inactive”. `CNC(=O)[C@@H](NC(=O)[C@H](CC(C)C)[C@H](O)C(=O)NO)C(C)(C)C`: the Potency entry is “inactive”.

As to `Cc1cc(C)c(S(=O)(=O)N(CCc2cccc(Br)c2)Cc2ccc(-c3cccc(S(C)(=O)=O)c3)cc2)c(C)c1`, the Potency entry is “inactive”.

With `CN1CCN(c2ccc(Nc3ncc4cc(C#N)c(=O)n(C5CCCC5)c4n3)cc2)CC1`, the Potency entry was “inactive”. For `Cc1sc2c(c1C)C(c1ccc(Cl)cc1)=N[C@@H](CC(=O)Nc1ccc(OCCOCCOCCOCCNc3cccc4c3C(=O)N(C3CCC(=O)NC3=O)C4=O)cc1)c1nnc(C)n1-2` (stereo not given in full), the Potency result is “inactive”. As for `O=C(Cc1cccc(OC(F)(F)F)c1)Nc1ccc(CCCCc2nnc(NC(=O)Cc3ccccn3)s2)nn1`, the entry is “inactive”; as for `Nc1ncccc1-c1nc2ccc(-c3ccccc3)nc2n1-c1ccc(C2(N)CCC2)cc1`, 31.6 µM (active).

On to `CCCc1cc(C)[nH]c(=O)c1CNC(=O)c1cc(-c2ccc(N3CCN(C(C)C)CC3)nc2)cc2c1cnn2C(C)C`, for which the Potency result is “inactive”.

As to `O=C(NO)C1(CS(=O)(=O)c2ccc(Oc3ccc(Cl)cc3)cc2)CCOCC1`, the Potency result was “inactive”.

Consider `Cc1ccc(C(=O)Nc2ccc(Oc3cc4cnn(C)c4cc3-c3cn[nH]c3)c(F)c2)c(=O)n1-c1ccc(F)cc1`, for which the Potency result is “inactive”. With `CN1CCN(c2ccc(-c3cccc(CN4CCOCC4)c3)cc2NC(=O)c2c[nH]c(=O)cc2C(F)(F)F)CC1`, the Potency entry was “inactive”. As to `COc1ccc(-c2oc3ncnc(N)c3c2-c2ccc(NC(=O)Nc3cc(C(F)(F)F)ccc3F)cc2)cc1`, the Potency entry is “inactive”.

As for `O=c1[nH]nc2c3c(cccc13)NC(CN1Cc3ccccc3C1)=N2`, the Potency result is “inactive”. Turning to `Cn1ncc(Cl)c1-c1cc(C(=O)N[C@H](CN)Cc2cccc(F)c2)sc1Cl`, the Potency entry is “inactive”. To `COC(=O)N[C@@H](C)CNc1nccc(-c2cn(C(C)C)nc2-c2cc(Cl)cc(NS(C)(=O)=O)c2F)n1` belongs “inactive”. On to `CO[C@H]1C[C@@H]2CC[C@@H](C)[C@@](O)(O2)C(=O)C(=O)N2CCCC[C@H]2C(=O)O[C@H]([C@H](C)C[C@@H]2CC[C@@H](OP(C)(C)=O)[C@H](OC)C2)CC(=O)[C@H](C)/C=C(\C)[C@@H](O)[C@@H](OC)C(=O)[C@H](C)C[C@H](C)/C=C/C=C/C=C/1C`, for which the Potency result is “inactive”.

For `C=Cc1cc(O)cc2nc(-c3ccc(O)c(F)c3)oc12`, the Potency entry was “inactive”. As for `COc1cc(C)[nH]c(=O)c1CN1CCc2c(Cl)cc([C@H](OC)C3COC3)c(Cl)c2C1=O`, the Potency entry was “inactive”.

`C[C@H](NC(=O)c1c(N)nn2cccnc12)c1cc2cccc(C#Cc3cnn(C)c3)c2c(=O)n1-c1ccccc1`: the Potency entry is “inactive”. Take `COc1cc([C@@H](CC(=O)O)c2ccc(C)c(CN3C[C@@H](C)Oc4ccccc4S3(=O)=O)c2)cc2nnn(C)c12`: the Potency result was “inactive”. On to `O=C(C1CC1)N1CC[C@@H](Cc2n[nH]c(=O)n2-c2ccc(-c3ccc4occc4c3)cc2)C1`, for which the Potency was 4.47 µM (active). In the case of `CCN(CC)C(=O)Cc1csc(NS(=O)(=O)c2cccc(Cl)c2C)n1`, the Potency result was “inactive”. As for `O=C(C(c1ccccc1)c1ccccc1)N1CCN(CC(O)COc2cccc3ncccc23)CC1` (stereo not given), the Potency entry was “inactive”.

Turning to `NC(=O)c1cnc2[nH]ccc2c1NC1C2CC3C[C@H]1CC(O)(C3)C2` (stereo not given in full), the Potency result was “inactive”. To `COc1ccc2nc3n[nH]c(C)c3c(NCCOCCO)c2c1` belongs “inactive”.

Consider `COc1ccc(CNC(=O)c2cc(-c3cncc(Cl)c3)cnc2-c2ccccn2)nc1OC`, for which the Potency entry was “inactive”. As for `Cc1cc(Nc2ncnc3ccc(NC4=NC(C)(C)CO4)cc23)ccc1Oc1ccn2ncnc2c1`, the Potency entry is “inactive”.

Turning to `CC1(C)OCCn2c1nc1c(N3CCOCC3)nc(-c3cnc(N)nc3)nc12`, the Potency entry was “inactive”. In the case of `CCCC1(CCC)CCC2(CCN(CCCN(CC)CC)C2)CC1`, the Potency was 7.08 µM (active). For the compound `COC(=O)/C=C/C(=O)N(O)CCCCNCc1ccc(COC(=O)Nc2cccc3ccccc23)cc1`, the Potency result was “inactive”. Turning to `CC(C)NC(=O)N1CC[C@H](N=C2Nc3cc(F)ccc3N(CC(F)F)c3ccc(Cl)cc32)C1`, the Potency entry is “inactive”.

Regarding `Cc1ccc(C(=O)Nc2ccc(CN3CCN(C)CC3)c(C(F)(F)F)c2)cc1C#Cc1cnc2[nH]ncc2c1`, the Potency is 31.6 µM (active). Turning to `COc1cc(N2CCN(C)CC2)ccc1Nc1ncc2c(n1)N(C)c1ccccc1C(=O)N2C`, the Potency entry is “inactive”. With `CS(=O)(=O)c1ccc([C@@H](CC2CCCC2)C(=O)Nc2nccs2)cc1`, the Potency entry was “inactive”. Consider `C=C1C(=O)O[C@H]2C[C@H](C)C(/C=C/C(C)=O)=CC[C@H]12`, for which the Potency was 31.6 µM (active).
